In the supplement of paper PMC6555819:

The sequences below were run on VDR:RXRa (NR concentration 270 nM, RXRa partner concentration 90 nM) (assay: PBM binding z-score (relative to random genomic background probes); higher = stronger binding; sequences stand for … in GC…GCGATTGACAGCGTAGAATGAAGG).
Protocol: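 Protein-binding microarray (Agilent 4x180K custom design, double-stranded 60-nt probes: 5' GC cap, 34-nt variable region, 24-nt constant primer region; full probe sequence given). Purified or IVT nuclear receptor:RXRα heterodimers (3:1 NR:RXRα, mostly 270:90 nM) or homodimers were incubated for 1 h in PBS with 2% milk and no ligand, then detected with Alexa488 antibodies. Fluorescence from o1-orientation probes (~5 replicates averaged) was converted to z-scores against 500 random hg19 background probes. Variable regions are seed direct-repeat (DR0–DR5) sites, all their single-nucleotide variants and half-site ablations.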

Sequence | PBM binding z-score
CATCGGAGGACAACAGGAGGTCAGAGCTGCCAGA | 2.21
ACTCGGAGGACAAAGTTCAGAGCTACGCCAGTGA | 1.95
ATCTCTAGGTAACAAGTTCACTGAAAGAGAGGAC | 3.26
ATACCAATGTGATCGTGAGGTCGTTGATACTAAC | 1.62
GCTGCTAGGTCAACTGACGGTCAGCTAAAGCTCG | 1.88
CCTGACGGGTCACTGACAGGTTATAGCATTTGGA | 2.94
CAAACTAGGTCAAAGTTCAAAGTCGAGCCAACCA | 6.12
ACTTACGGGTCAACGAGGTTATAGCACGCGTATA | 7.63
TCTCGGAAGACACGAAAGGTCAGAGCTCGACATC | 2.55
CCGACTAGGGCAAGGTTACCATAACGCACAGCCA | 0.178
TCTTGTAGATCAATAGAGGTTACGAAAGTGCGCT | 2.15
CAGCCTTGGTCAGGGCCAGTATAGGAGGAACGTT | -0.707
CTACCAAGGTGTACAAGGTCGTTGATTACTATTC | 2.39
CCTATTAGTTGACCATAAGGGCGACCGAAGCTCG | 0.426
TCTTGTTGATCAAGCAGGTTAAGAAAGCCTGAGT | 0.244
ATATGTAGGTTAGCTGGGGTCGTTCAGACTAGGC | 4.67
CGTCCAAGGTCGAGGTCAGTGAAAGAGACTCGAA | 3.73
CCGACTGGGGCAAAGGCTACCATACTCAGTACGA | -0.358
TCATATAGGTAAATGCTAGGTGAAAGTACGATCT | 1.15
CCTAGCAGGCCATGGTCACTCAAGCATTTCGCTT | -0.485

Sequence | PBM binding z-score
CAGCCTAGGGCAGGGCCAGTATAGGAGGAACGTT | -0.885
TCATATAGGAAAAGGTGAAAGTCGAACGATATGA | 0.862
CAAGCTAGGTCACAGAGGTCAAAGTCCGTGCGTA | 8.14
GCGACTGGCGCATCAGCAGGTTACCATAACTTAA | -0.625
TGAATGAGGTAATAAGATCAGGGAACGTTGCAAA | -0.334
CCTATTAGTTGACCATATGGGCAACCGAAGCTCG | 0.234
AATACAGCGTCACTAGGCCAGAGTAGGTACGAAT | -0.29
ATCGAACGGTCGAAGGTGAGTATACCCACCCGAA | -0.202
ATCTCTAGGTAACAAGTTCAGTTAAAGAGAGGAC | 2.23
AGAATGAGGTGAAGATCAGGGAAACAGAATACAT | 0.178
CCGCCTGGGGCATAAGGTTACCATAAGCCAGCCC | 0.151
GGAACGACGGCAAAGTTGATAGCATCTGTCGACG | -0.538
TTGAGTAGGTTAGGGGCATTCAGAATGGCGTCGA | 0.889
TGAATGAGGCTAAAGATCAGGGAACGTGGCGTCG | -0.503
ACTTACGGGTCAACGAGGTTATCGCACGCGTATA | 7.77
CCAGGCAGGTGAGAAGGTAACTCAGCCTCGATTA | -0.539
TTCCCAAGGTGAGCTGAGGTCGTTGATCCAACTC | 4.13
AGTCAAAGTTCACTACGTAACGTAAGATTCAGCT | 3.72
GATATTAGTTGAAAGGGCAACCGAATGATTCTCG | 0.661
AGAATGAGGTTATTGAGATCAGGGAATTGCGGTC | 3.35
